Assay outcomes from PubChem BioAssay.
Most compounds without a hit are left out; they make up all but 4.3% or so of the library.
CHOP inhibitor: inhibitors of CHOP induction in ER stress response; CHO-K1 CHOP-promoter luciferase, tunicamycin-induced, 15-18 h; AID 2732; inhibition, % at 10 µM; 3.8% of 220,000 active;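 active = compounds that reduced the stress-induced luciferase reporter signal by more than about 70% of percent inhibition, limit read from the data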;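 also: 0% = tunicamycin plus vehicle and 100% = wells without tunicamycin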
KKLEB cytotox: reduces viability of KKLEB cystic fibrosis airway cells | KKLEB CF airway cells viability, ATPlite luminescence, overnight; active compounds read low; cells stimulated with P. aeruginosa culture filtrate | activity change (cytotoxicity), % at 5 µM | 0.36% of 360,000 active;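 active = corrected activity change at or below -50% at 5 µM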
CF NFkB inh: inhibitors of cystic fibrosis induced NF-kB | KKLEB NF-kB-GFP reporter, PAF-induced, GFP fluorescence overnight | 0.86% of 360,000 active | inhibition, % at 5 µM | AID 588850;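 active = at least 50% inhibition at 5 µM, scaled per plate between neutral and stimulator controls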;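 also: PAF is a Pseudomonas aeruginosa culture filtrate used as stimulus; plate controls were PAF-stimulated DMSO wells for no effect and unstimulated DMSO wells for full effect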
MITF TRPM1 inh: reduces MITF-dependent TRPM1 promoter luciferase signal | inhibition, % at 12.5 µM | SK-MEL-5 TRPM1 promoter luciferase, 24 h | 0.83% of 330,000 active;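 active = mean inhibition across replicates of 60% or more, whatever share of single replicates reaches that level; inconclusive = some that reach 60%, reason not given; inactive = mean inhibition across replicates below 60%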
Peg3 prom inh: Peg3 promoter activity inhibition; AID 588405; HeLa PEG-Prom luciferase reporter, luminescence, overnight; inhibition, % at 20 µM; 1.7% of 360,000 active;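 active = inhibition of at least 50% at 20 µM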
HIF-2a block: blocks HIF-2a reporter activity; 786-0 RCC cells HIF-2a reporter, luciferase luminescence, overnight; inhibition, % at 18.8 µM; 0.72% of 360,000 active; AID 624352;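 active = inhibition of the luminescence signal of 40% or more relative to plate controls, in a single-dose primary screen at 18.75 µM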
* marks the source's active call; other numbers are inactive results; ? = inconclusive; · = not tested or not shown.

SMILES	CHOP inhibitor	KKLEB cytotox	CF NFkB inh	MITF TRPM1 inh	Peg3 prom inh	HIF-2a block
CCN(CC)C(=O)c1ccc2c3c(cccc13)C(=O)N(CCc1ccc(OC)c(OC)c1)C2=O	32	-6	4	26	60*	3
N#Cc1cc[n+](CC(=O)c2ccc(NC(=O)c3ccccc3)cc2)cc1	14	-1	-8	-8	-7	-33
CC(=O)Nc1ccc(/C=C2\Sc3ccccc3C2=O)cc1	29	-3	0	1	-109	50*
CC(=O)N1Cc2ccccc2C(C)CC12CCCC2 (configuration not stated)	18	-7	-2	-5	23	14
Cc1nc2ccc(NC(=O)c3ccc(Cl)c([N+](=O)[O-])c3)cc2s1	17	-1	13	-9	-11	-35
COc1cc(C(=O)OCC(=O)Nc2ccc(C)cc2)cc(OC)c1OC	·	-14	8	16	12	10
COc1ccccc1CN1CC(C(=O)NCc2cc(F)cc(C(F)(F)F)c2)CCC1=O (configuration not stated)	·	3	11	-8	-15	-17
O=C(Nc1cccc(C(F)(F)F)c1)NC1CCCCC1	87*	5	12	-19	-38	-72
O=C(CSc1nc(-c2ccc(F)cc2)cc(C(F)(F)F)n1)Nc1ccc2c(c1)OCO2	73*	-6	0	-10	-1	3
O=P(CCCO)(Cc1ccccc1)Cc1ccccc1	·	6	0	4	-7	15
COc1ccc(-c2ccc(C(=O)NCCc3ccccc3)c3occc23)c(C)c1	·	-9	12	·	-140	-227
COC(=O)c1oc2ccccc2c1NC(=O)CN1CCCC1	72*	3	7	-8	-5	15
Cc1ccc(/C=C2\SC(=S)N(CCCC(=O)N3CCOCC3)C2=O)cc1	·	-9	4	11	4	58*
Nc1nc(SCc2ccc([N+](=O)[O-])cc2)c2ncn([C@@H]3O[C@H](CO)[C@H](O)C3O)c2n1 (some centres not stated)	-12	·	·	·	·	·
CCOc1cc(S(=O)(=O)n2cc(-c3ccc(F)cc3)c(N)n2)cc(OCC)c1OCC	74*	7	5	5	40	18
O=C(Nc1nccs1)c1cn(-c2ccccc2)nc1-c1ccccc1	71*	10	-13	-7	9	-25
COc1cc(OC)c2c(-c3ccccc3)cc(=O)oc2c1C(CCN1CCCCC1)c1ccc2c(c1)OCO2 (configuration not stated)	-10	-32	22	46	102*	1
Cc1ccc(C(C)C)c(OCc2ccc(C(=O)N/N=C/c3ccc(O)c(O)c3)cc2)c1	84*	14	-1	28	-33	72*
COc1cc(-c2nnc(-c3cc(OC)c(OC)c(OC)c3)o2)cc(OC)c1OC	-24	3	10	7	12	27
CCCCCCCC/C=C\CCCCCCCC(=O)NCCc1ccc(O)c(O)c1	-11	6	59*	40	-13	18
CCCCN(C(=O)c1cc(-c2ccc(F)cc2)nc2ccccc12)c1c(N)n(CCCC)c(=O)[nH]c1=O	·	-33	18	69*	38	21
O=C(Nc1nc(-c2ccccn2)cs1)c1ncc(Cl)c(Cl)c1Cl	54	-5	2	13	69*	2
CCc1ccc(-c2csc(-c3c[nH]c4ccccc34)n2)cc1	86*	13	-35	-61	-225	-272
CCOc1cc(/C=N/O)ccc1OS(=O)(=O)c1ccc(C)cc1	55	-7	44	-17	31	6
Cc1cc(C)cc(N=Cc2[nH]c3ccc(Br)c(Cl)c3c2O)c1	103*	10	7	10	3	6
SMILES	CHOP inhibitor	KKLEB cytotox	CF NFkB inh	MITF TRPM1 inh	Peg3 prom inh	HIF-2a block
O=C(CCl)N1c2ccccc2SCC1c1ccccc1 (configuration not stated)	·	10	9	79*	68*	27
Cc1ccc(NC(=O)Nc2ccc3c(c2)CCC3)cc1C	·	6	12	-8	-47	-104
CN(Cc1ccc(Cl)cc1)C(=O)c1ccccc1SCC(=O)N1CCCC1	·	5	-5	12	14	17
Cc1ccc(/C=C2\SC(=S)N(CCC(=O)NNC(=O)c3ccccc3O)C2=O)cc1	·	-20	-2	24	24	35
Oc1ccccc1CN(Cc1ccco1)CC(O)COCc1ccc(Cl)cc1 (configuration not stated)	84*	-21	17	-7	7	-6
COC1OC2COC(c3ccccc3)OC2C2OC(c3ccccc3)OC12 (configuration not stated)	·	3	0	·	11	5
O=C1/C(=C/C=C/c2ccccc2)Oc2c1ccc(O)c2CN1CCN(CCO)CC1	0	6	2	1	-21	0
COc1ccc(C(=O)N/C(N)=N/c2nc3ccccc3o2)cc1	58	0	-10	-45	-88	-110
O=[N+]([O-])c1nn(-c2ccc3c(c2)OCCO3)n(O)c1=NC1CCCCCC1	77*	-7	17	-19	-114	-111
O=C(c1cn(-c2ccccc2)nc1-c1ccc(F)cc1)N1CCCCC1	23	0	7	-13	5	4
Nc1nonc1-n1nnc(C(=O)N/N=C/c2cccc(Cl)c2)c1-c1cccs1	·	19	27	-8	27	-17
N#CC(C(=O)Nc1ccc(Cl)c(Cl)c1)=C1Nc2ccccc2N1	73*	-8	18	-16	12	-21
CCN(CC(=O)Nc1ccc2c(c1)OCCO2)C(=O)/C=C/c1ccc(F)cc1	0	-5	-5	-30	-101	-142
Clc1cccc(COn2c(-c3ccc(Cl)cc3Cl)nc3ncccc32)c1	74*	-6	4	-5	24	8
COc1cc(CN(C)C)cc(C=O)c1O	7	2	16	6	3	13
COC(=O)c1ccc(C(=O)OC)c(NC(=O)N2c3ccccc3Sc3ccccc32)c1	-7	-54*	54*	-1	16	12
CC(C)COC(=O)N1CCCCC1c1cc(C(=O)NCc2cccnc2)no1 (configuration not stated)	·	9	6	·	11	17
CCOc1ccc(N(CC(=O)NCc2ccc(F)cc2)C(=O)c2ccco2)cc1	·	-1	-37	-2	-13	-18
CCC(=O)Nc1ccccc1Sc1ncnc2scc(-c3ccccc3)c12	32	-8	-4	5	18	25
